# The supplement of paper PMC10498489
# Screen size: about 2,300 compounds; about 330 (14%) showed activity. Only a sample is shown. A number with no mark means an inactive call.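 How the source made its calls: active = median modified Z-score above 1.96; inactive = 1.96 or below.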
# Tested on: HepG2 Srxn1-GFP reporter cells (+30 nM CDDO-Me)
# Assay: Srxn1-GFP intensity median modified Z-score relative to plate median; higher = stronger NRF2 / oxidative stress reporter activation, active = hit call of the paper
# Conditions: 10 µM; exposure time: 24h
# Method in brief: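 In 96-well plates holding 20,000 HepG2 Srxn1-GFP BAC reporter cells per well, compound at 10 μM and an NRF2 activator at 30 nM were added together for 24 h, with DMSO at ≤0.1%, across three replicate plates. After fixation in formaldehyde and Hoechst staining, confocal images were analysed cell by cell for cytoplasmic GFP, and images containing under 100 cells were excluded. Values are replicate medians of the per-plate modified Z-score of GFP intensity, scaled by 1.4826 × median absolute deviation.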
row,Structure (SMILES),Srxn1-GFP intensity median modified Z-score
1,Cn1nnnc1SC=C1CSC2C(NC(=O)C(OC=O)c3ccccc3)C(=O)N2C1C(=O)O (centres undefined) [euspeclibcmpd2340],0.482
2,COc1cc(C)c(C(=O)Oc2cc(C)c(C(=O)O)c(O)c2C)c(OC)c1C [euspeclibcmpd1550],1.38
3,CN(C)C1C(=O)C(C(=O)NCN2CCCC2)C(=O)C2(O)C(=O)C3C(=O)c4c(O)cccc4C(C)(O)C3CC12 (stereo not drawn) [euspeclibcmpd1955],-0.368
4,O=c1c(-c2ccc(O)cc2)coc2cc(O)ccc12 [euspeclibcmpd2265],0.00154
5,CC(C)c1ccc2oc3[nH]c(=N)c(C(=O)O)cc3c(=O)c2c1 [euspeclibcmpd492],1.12
6,COc1ccc(-c2coc3c4c(c(CC=C(C)C)c(OC)c3c2=O)OC(C)(C)C=C4)cc1OC [euspeclibcmpd2197],-0.274
7,Clc1ccc(Cn2c(CN3CCCC3)nc3ccccc32)cc1 [euspeclibcmpd1234],-0.0615
8,C#C[C@]1(O)CCC2C3CCc4cc(OC)ccc4C3CC[C@@]21C (some centres undefined) [euspeclibcmpd184],0.203
9,COc1ccc2oc(-c3ccccc3OC)cc(=O)c2c1,0.553
10,COc1cc(OC)c(C(=O)CCCN2CCCC2)c(OC)c1 [euspeclibcmpd1235],-0.587
11,Cc1c(C)c(O)c(C(=CCCCCC(=O)O)c2ccccc2)c(C)c1O [euspeclibcmpd470],-0.366
12,NCCS(=O)(=O)O [euspeclibcmpd625],-0.209
13,NCCCCS(=O)(=O)O,10.1 (active)
14,N=c1ccn([C@H]2CC[C@@H](CO)O2)c(=O)[nH]1 [euspeclibcmpd485],-0.378
15,Cc1onc(-c2ccccc2Cl)c1C(=O)NC1C(=O)N2C1SC(C)(C)C2C(=O)O (centres undefined) [euspeclibcmpd2381],-0.0695
16,O=C(O)Cc1cc(I)c(Oc2ccc(O)c(I)c2)c(I)c1 [euspeclibcmpd1243],8.98 (active)
17,COc1ccc([C@H]2Oc3cc(OC)cc(OC)c3C[C@H]2O)cc1 [euspeclibcmpd1383],0
18,Cc1cnn(CCC(=O)NC2CCCN(c3ccc(C)nn3)C2)c1 (centres undefined),1.37
19,CC(=O)O[C@H]1CC2CCC3C(CC[C@@]4(C)C3C[C@H]([N+]3(C)CCCCC3)[C@@H]4OC(C)=O)[C@@]2(C)C[C@@H]1N1CCCCC1 (some centres undefined) [euspeclibcmpd853],-0.182
20,COc1c2c(cc3occ(-c4ccc5c(c4)OCO5)c(=O)c13)OC(C)(C)C=C2 [euspeclibcmpd1957],7.5 (active)
21,NCCCCC(NC(CCc1ccccc1)C(=O)O)C(=O)N1CCCC1C(=O)O (centres undefined) [euspeclibcmpd423],0.0552
22,OCCN=CCNc1ccc(NCCNCCO)c2c(O)c3c(O)ccc(O)c3c(O)c12 [euspeclibcmpd568],-1.55
23,CC(C)(S)C(N)C(=O)O (centres undefined) [euspeclibcmpd968],0.0726

row,Structure (SMILES),Srxn1-GFP intensity median modified Z-score
1,O=C(C=Cc1ccc(O)c(O)c1)OCCc1ccccc1 [euspeclibcmpd1775],3.45 (active)
2,COC(=O)c1cc(OC)c(=O)c2c(OC)c(OC)ccc2c1 [euspeclibcmpd2293],-0.421
3,C=C1CC2C3=CC(C)=C4CC(=O)CC[C@]4(C)C3CC[C@]2(C)[C@@]1(OC(C)=O)C(C)=O (some centres undefined) [euspeclibcmpd860],1.04
4,C=C(C)[C@@H]1CC[C@]2(CO)CC[C@]3(C)[C@H](CCC4[C@@]5(C)CC[C@H](O)C(C)(C)C5CC[C@]43C)C12 (stereo partly drawn) [euspeclibcmpd1538],10.7 (active)
5,C[C@@H]1CC[C@@]2(OC1)O[C@H]1CC3C4CC[C@H]5C[C@@H](O)CC[C@]5(C)C4CC[C@]3(C)[C@H]1[C@@H]2C (some centres undefined) [euspeclibcmpd2432],-0.319
6,Clc1ccc(CSC(Cn2ccnc2)c2ccc(Cl)cc2Cl)cc1 (centres undefined) [euspeclibcmpd401],22.5 (active)
7,Cc1c2oc3c(C)ccc(C(=O)OC(C)C4NC(=O)C(C(C)C)N(C)C(=O)CN(C)C(=O)C5CCCN5C(=O)C(C(C)C)NC4=O)c3[nH]c-2c(C(=O)OC(C)C2NC(=O)C(C(C)C)N(C)C(=O)CN(C)C(=O)C3CCCN3C(=O)C(C(C)C)NC2=O)c(=N)c1=O (centres undefined) [euspeclibcmpd955],-2.39
8,CN[C@H](CC(C)C)C(=O)NC1C(=O)N[C@@H](CC(N)=O)C(=O)N[C@H]2C(=O)Nc3c(O)[nH]c(c(O)[nH]c(=C(O)O)c4cc(O)cc(O)c4c4cc3ccc4O)[C@H](O)c3ccc(c(Cl)c3)Oc3cc2cc(c3O[C@@H]2OC(CO)[C@@H](O)[C@H](O)[C@H]2O[C@H]2C[C@](C)(N)[C@H](O)[C@H](C)O2)Oc2ccc(cc2Cl)[C@H]1O (some centres undefined) [euspeclibcmpd319],0.197
9,C=C[C@](C)(O)CCC=C(C)C [euspeclibcmpd1465],-0.00229
10,CCCCCCCCCCOc1cc2c(=O)c(C(=O)OCC)c[nH]c2cc1OCC [euspeclibcmpd775],0
11,C[C@H](CCC(=O)O)[C@H]1CCC2C3C(=O)CC4CC(=O)CC[C@]4(C)C3CC(=O)[C@@]21C (some centres undefined) [euspeclibcmpd2057],-0.197
12,CC(=O)Oc1ccc(O)cc1 [euspeclibcmpd2324],5.59 (active)
13,OC[C@H]1O[C@@H](O[C@@H]2[C@@H](CO)O[C@](O)(CO)[C@H]2O)[C@H](O)[C@@H](O)[C@H]1O [euspeclibcmpd170],0.208
14,COc1ccc2oc(-c3ccccc3OC)cc(=O)c2c1 [euspeclibcmpd1670],3.62 (active)
15,N=C(N)N [euspeclibcmpd2417],-0.496
16,OCc1cc(O)c2c(O)c3c(O[C@@H]4O[C@H](CO)[C@@H](O)[C@H](O)[C@H]4O)cccc3c(O[C@@H]3O[C@H](CO)[C@@H](O)[C@H](O)[C@H]3O)c2c1 [euspeclibcmpd932],0.277
17,O=C(c1ccc(COc2ccc(Cl)cc2)cc1)N1CCN(Cc2ccc3c(c2)OCO3)CC1,1.17
18,Nc1c(Br)cc(Br)cc1CNC1CCC(O)CC1 (centres undefined) [euspeclibcmpd1118],-0.575
19,C[C@]12CCC3c4ccc(OS(=O)(=O)O)cc4CCC3C1CCC2=O (some centres undefined) [euspeclibcmpd707],-0.429
20,CC[C@@]1(O)CC(=O)c2c(cc3c(O)c4c(O)ccc(O)c4c(O)c3c2O)C1C(=O)OC (some centres undefined) [euspeclibcmpd1470],70.7 (active)
21,CC/C(=C(\c1ccccc1)c1ccc(OCCN(C)C)cc1)c1ccccc1 [euspeclibcmpd285],43.4 (active)
22,C[C@]12CCC3c4ccc(O)cc4CCC3C1C[C@@H](O)[C@@H]2O (some centres undefined) [euspeclibcmpd2155],-0.253
23,COc1cnc(=NS(=O)(=O)c2ccc(N)cc2)[nH]c1 [euspeclibcmpd408],-0.161

row,Structure (SMILES),Srxn1-GFP intensity median modified Z-score
1,O=C(Nc1nc(-c2ccc(F)c(F)c2)cs1)c1cc(F)c(F)cc1[N+](=O)[O-],0.285
2,CCN(CC)CCc1nc(-c2ccccc2)no1 [euspeclibcmpd2430],10.5 (active)
3,CC1(C)CCC[C@]2(C)[C@H]3CC(=O)O[C@]3(C)CC[C@@H]12 [euspeclibcmpd1513],11.6 (active)
4,O=C1c2cccc(O)c2C(=O)c2c(O)cccc21 [euspeclibcmpd3],19.4 (active)
5,COc1ccc2c(=O)cc(-c3ccccc3OC)oc2c1 [euspeclibcmpd2182],0.253
6,CC(=O)/N=c1\sc(S(N)(=O)=O)nn1C [euspeclibcmpd555],0.456
7,COc1ccc2c(c1)c(CC(=O)Nc1nccs1)c(C)n2C(=O)c1ccc(Cl)cc1,1.66
8,CC(C)C1=CC2=CCC3[C@](C)(CCC[C@]3(C)C(=O)O)C2CC1 (some centres undefined) [euspeclibcmpd1332],-0.234
9,CN1CCc2c(c3ccccc3n2Cc2ccccc2)C1 [euspeclibcmpd1060],-0.511
10,NCCCC(N)CC(=O)NCC1NC(=O)C(CO)NC(=O)C(N)CNC(=O)C(C2CCN=C(N)N2)NC(=O)C(C=NC(N)=O)NC1=O (stereo not drawn) [euspeclibcmpd1312],0
11,NS(=O)(=O)c1ccc(C(=O)O)cc1 [euspeclibcmpd1180],0.0784
12,CC(C)(/N=N/C(C)(C)C(=N)N)C(=N)N [euspeclibcmpd1744],-0.295
13,CCOc1cc(/C=C/C(=O)O)ccc1OC,0.394
14,NC(=O)c1ncn(C2O[C@H](CO)[C@@H](O)[C@H]2O)c1N (some centres undefined) [euspeclibcmpd855],0.445
15,Cn1c(=O)c2c(ncn2CC2OCCO2)n(C)c1=O [euspeclibcmpd483],-0.13
16,N=c1[nH]c(=O)c2ncn(COC(CO)CO)c2[nH]1 [euspeclibcmpd487],0.251
17,CC(=O)OC1CC(OC(C)=O)C2(C)C(CC(OC(C)=O)C3(C)C2CCC2(C)C(c4ccoc4)OC(=O)C4OC423)C1(C)C (centres undefined) [euspeclibcmpd1940],0.483
18,CC1CN(C)CCN1C(=O)c1ccc(CCNS(C)(=O)=O)s1 (centres undefined),1.16
19,CCS(=O)(=O)CCn1c([N+](=O)[O-])cnc1C [euspeclibcmpd439],0.00367
20,CC1(C)C2CC[C@@]3(C)C4=C(CC(=O)C3[C@@]2(C)CC[C@@H]1O[C@@H]1OC(C(=O)O)[C@@H](O[C@@H]2OC(C(=O)O)[C@@H](O)[C@H](O)[C@H]2O)[C@H](O)[C@H]1O)C1C[C@@](C)(C(=O)O)CC[C@]1(C)CC4 (some centres undefined) [euspeclibcmpd1807],-0.547
21,CC1(O)CCOC(=O)C1 (centres undefined) [euspeclibcmpd1666],-0.384
22,CC1OC(n2cc(F)c(=O)[nH]c2=O)C(O)C1O (centres undefined) [euspeclibcmpd1997],-0.334
23,NC[C@H]1O[C@H](O[C@H]2[C@H](O)[C@@H](O[C@H]3O[C@H](CO)[C@@H](O)[C@H](N)[C@H]3O)[C@H](N)C[C@@H]2N)[C@H](N)[C@@H](O)[C@@H]1O [euspeclibcmpd351],0.19
